Counter-ions that a name gives are not always drawn.
Experiments:
Conditions in all cases: incubation time: 27 h, anaerobic, 37 °C;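 for the amine columns active = adjusted P below 0.05 in both replicates with a change the same way and a mean fold change under 0.8 or over 1.25; inactive = the rest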
[1] = test system: Clostridium sporogenes DSM 1664; assay: growth (OD595) fold change vs plate DMSO controls (fold change (ratio)); higher = more growth
Summary of the method: (§1)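 The reported measure is growth: the fold change against the median of DMSO controls on the plate. Absorbance at 595 nm from anaerobic 96-well mGAM cultures grown for 27 h at 37 °C was blank-subtracted, corrected for background with 20 µM compound solutions in water, and converted to OD with a calibration factor of 5. Fold changes above 1.5 appear as NA, and values are the mean of 2 biological replicates.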

Escherichia coli IAI1 [2] = assay: as above
Summary of the method: as §1

[3] = test system: Klebsiella aerogenes DSM 30053; assay: as above
Summary of the method: as §1

[4] = test system: Ruminococcus gnavus DSM 108212; assay: as above
Summary of the method: as §1

[5] = test system: Klebsiella aerogenes DSM 30053; assay: fold change of Histamine concentration vs plate DMSO controls (fold change (ratio)); higher = more amine produced, active = hit call of the paper (significant change in both replicates, either direction)
Summary of the method: (§2)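 Extracts of whole anaerobic mGAM cultures were analysed for amines by LC–triple-quadrupole MS with dynamic MRM and external calibration curves, with drift corrected within batch. Four gut strains were grown at 37 °C for 27 h in 80 µL wells with compounds at 20 µM final, sweeteners at 50 µM final. Each value expresses fold change over plate DMSO controls. The average of 2 biological replicates is shown.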

[6] = test system: Clostridium sporogenes DSM 1664; assay: fold change of Tryptamine concentration vs plate DMSO controls (fold change (ratio)); higher = more amine produced, active = hit call of the paper (significant change in both replicates, either direction)
Summary of the method: as §2

[7] = test system: Ruminococcus gnavus DSM 108212; assay: as above
Summary of the method: as §2

Escherichia coli IAI1 [8] = assay: fold change of Putrescine concentration vs plate DMSO controls (fold change (ratio)); higher = more amine produced, active = hit call of the paper (significant change in both replicates, either direction)
Summary of the method: as §2

[9] = test system: Klebsiella aerogenes DSM 30053; assay: as above
Summary of the method: as §2

Escherichia coli IAI1 [10] = assay: fold change of Cadaverine concentration vs plate DMSO controls (fold change (ratio)); higher = more amine produced, active = hit call of the paper (significant change in both replicates, either direction)
Summary of the method: as §2

[11] = test system: Klebsiella aerogenes DSM 30053; assay: as above
Summary of the method: as §2

[12] = test system: Ruminococcus gnavus DSM 108212; assay: fold change of 2-Phenylethylamine concentration vs plate DMSO controls (fold change (ratio)); higher = more amine produced, active = hit call of the paper (significant change in both replicates, either direction)
Summary of the method: as §2

Compound	growth [1]	growth (Escherichia coli IAI1 [2])	growth [3]	growth [4]	fold change of Histamine concentration [5]	fold change of Tryptamine concentration [6]	fold change of Tryptamine concentration [7]	fold change of Putrescine concentration (Escherichia coli IAI1 [8])	fold change of Putrescine concentration [9]	fold change of Cadaverine concentration (Escherichia coli IAI1 [10])	fold change of Cadaverine concentration [11]	fold change of 2-Phenylethylamine concentration [12]
COC(=O)C1=C(C#N)NC(C)=C(C(=O)OC(C)C)C1c1cccc([N+](=O)[O-])c1 (centres undefined) [Nilvadipine] (20 µM)	1.01	1.18	0.953	0.932	0.971 (inactive)	1.1 (inactive)	1.24 (inactive)	1.15 (inactive)	0.936 (inactive)	1.03 (inactive)	1.02 (inactive)	1.44 (active)
CC[C@@]1(O)C(=O)OCc2c1cc1n(c2=O)Cc2cc3c(CN(C)C)c(O)ccc3nc2-1 [Topotecan] (20 µM)	1.08	1.03	0.991	0.99	1.1 (inactive)	0.992 (inactive)	0.998 (inactive)	1.01 (inactive)	0.994 (inactive)	0.961 (inactive)	1 (inactive)	1.01 (inactive)
Cc1oncc1C(=O)Nc1ccc(C(F)(F)F)cc1 [Leflunomide] (20 µM)	1.13	0.978	1.03	0.971	1.06 (inactive)	0.995 (inactive)	0.998 (inactive)	1.01 (inactive)	1.01 (inactive)	1.08 (inactive)	1 (inactive)	1.01 (inactive)
CCCCOc1ccc(CC(=O)NO)cc1 [Bufexamac] (20 µM)	0.989	0.929	0.846	1.04	1.25 (inactive)	0.989 (inactive)	1.02 (inactive)	0.929 (inactive)	0.959 (inactive)	0.965 (inactive)	0.956 (inactive)	1.07 (inactive)
Cc1c(C(=O)NN2CCCCC2)nn(-c2ccc(Cl)cc2Cl)c1-c1ccc(Cl)cc1 [Rimonabant] (20 µM)	0.981	0.979	1	1.04	1.03 (inactive)	0.906 (inactive)	0.897 (inactive)	1.01 (inactive)	1.02 (inactive)	1.04 (inactive)	0.998 (inactive)	0.841 (inactive)
Cc1c(NC(=O)c2cccnc2)c(=O)n(-c2ccccc2)n1C [Nifenazone] (20 µM)	0.595	0.988	1.03	0.857	0.926 (inactive)	0.135 (active)	1.02 (inactive)	0.723 (active)	0.978 (inactive)	0.865 (inactive)	1 (inactive)	1.03 (inactive)
Nc1ccc(S(=O)(=O)Nc2ccnn2-c2ccccc2)cc1 [Sulfaphenazole] (20 µM)	1.01	1.11	1.04	1.11	0.99 (inactive)	0.977 (inactive)	0.994 (inactive)	1.04 (inactive)	1.03 (inactive)	1.04 (inactive)	1.02 (inactive)	0.95 (inactive)
CC(COc1ccccc1)N(CCCl)Cc1ccccc1 (centres undefined) [Phenoxybenzamine hydrochloride] (20 µM)	0.887	1.03	1.01	1.02	1.02 (inactive)	1 (inactive)	1.01 (inactive)	1.02 (inactive)	1.02 (inactive)	0.963 (inactive)	0.985 (inactive)	1.05 (inactive)
C[C@]12C[C@H](O)[C@H]3[C@@H](CCC4=CC(=O)CC[C@@]43C)[C@@H]1CC[C@@H]2C(=O)CO [Corticosterone] (20 µM)	0.994	1.05	1.07	1.11	0.992 (inactive)	0.971 (inactive)	0.998 (inactive)	1.05 (inactive)	0.99 (inactive)	1.01 (inactive)	1 (inactive)	1.04 (inactive)
CC(C)NCC(O)COc1cccc2[nH]ccc12 (centres undefined) [Pindolol] (20 µM)	1.03	1.13	1.01	0.881	0.989 (inactive)	1.07 (inactive)	1.12 (inactive)	1.18 (inactive)	1.04 (inactive)	1.21 (inactive)	1.15 (inactive)	1.27 (inactive)
O=S(=O)(c1cccc2cnccc12)N1CCCNCC1 [Fasudil Hydrochloride] (20 µM)	1.22	0.981	0.977	0.969	1.05 (inactive)	0.964 (inactive)	1.01 (inactive)	1.01 (inactive)	1.03 (inactive)	1.03 (inactive)	1.01 (inactive)	0.942 (inactive)
N=c1ccn2c(n1)O[C@H]1[C@H](O)[C@@H](CO)O[C@H]12 [Ancitabine hydrochloride] (20 µM)	1.2	1.01	0.999	0.855	1.06 (inactive)	0.98 (inactive)	0.744 (active)	1.02 (inactive)	0.991 (inactive)	1 (inactive)	0.992 (inactive)	0.794 (inactive)

Reference: the supplement of paper PMC12494721
